# Assay outcomes as filed in PubChem BioAssay.
# Most compounds without a hit are left out; they make up all but 2.4% or so of the library.
# FLuc inh: blocks Photinus pyralis firefly luciferase activity. purified firefly luciferase, luminescence, 8 min. Potency, µM (highest dose often 57.1 µM), actives largely listed as inhibitors. hit rate 2.2% among 72,000; note: nearly all actives have a fitted effect of over 40% in size
# Target sequence (P08659 whole entry, looked up): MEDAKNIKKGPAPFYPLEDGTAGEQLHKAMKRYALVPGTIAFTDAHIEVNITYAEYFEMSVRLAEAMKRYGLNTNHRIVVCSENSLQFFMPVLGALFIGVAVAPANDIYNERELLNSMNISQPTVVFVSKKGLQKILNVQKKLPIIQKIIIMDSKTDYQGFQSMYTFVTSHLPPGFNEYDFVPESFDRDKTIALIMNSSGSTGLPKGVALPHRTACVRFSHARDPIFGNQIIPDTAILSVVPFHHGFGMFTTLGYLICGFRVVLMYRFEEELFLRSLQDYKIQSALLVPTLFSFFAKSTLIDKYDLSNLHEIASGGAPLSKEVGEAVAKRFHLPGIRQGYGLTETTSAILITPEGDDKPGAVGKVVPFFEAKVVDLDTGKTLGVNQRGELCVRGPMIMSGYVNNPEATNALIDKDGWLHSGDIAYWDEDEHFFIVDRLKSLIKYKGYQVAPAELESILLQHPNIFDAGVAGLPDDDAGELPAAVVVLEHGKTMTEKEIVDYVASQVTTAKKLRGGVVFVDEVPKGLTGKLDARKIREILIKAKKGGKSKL
#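 Firefly luciferase (PKLight detection mix) with 10 uM ATP in pH 7.2 imidazole buffer (KCl, MgCl2, Tween 20, BSA). Compounds tested across a concentration series (qHTS). Luminescence read after 8 min at ambient temperature.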
# IkB signaling: IkB pathway inhibition in ABC-DLBCL cells; ABC-DLBCL IkBa-CBG/CBR dual luciferase ratio, 4 h; response scale: scaled: untreated 0%, proteasome inhibitor 100%; Potency, µM (top dose mostly 57.1 µM); hit rate 0.04% among 110,000; AID 445; active = well fitted curve in the direction sought with a large enough effect in the signal ratio, not every such curve was filed as active; inconclusive = small, poorly fitted or top-dose-only effect, or a change in a side signal; the % refers to the signal ratio;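 note: the direction sought is a rising ratio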
#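 Curves were fitted separately to fusion (green), unfused (red) and ratio luminescence, then classed by r2, magnitude and activity. Cells: OCI-Ly3, 4 h compound plus doxycycline at 37C; 10 uM MG-132 defined full response.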
# p53ts 39C tox: cytotoxicity in p53ts cells at nonpermissive temperature. H1299-p53A138V viability at 39C, ATP luminescence, 24 h. Potency, µM (titrated, usually from 46.1 µM), hits mostly cytotoxic. hit rate 1.5% among 130,000. AID 902; note: nearly all actives have a fitted effect of over 55% in size
# p53ts 32C tox: p53ts cell cytotoxicity, permissive temperature | H1299-p53A138V at 32C, ATP luminescence viability, 24 h | Potency, µM (doses to about 46.1 µM), hits mostly cytotoxic | hit rate 0.93% among 130,000 | AID 924; note: nearly all actives have a fitted effect of over 55% in size
#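 ATP-content luminescence (ATPlite) read-out after 24 h compound exposure at 32C in H1299-p53A138V cells (600/well). Tested up to 46 uM. Normalized to DMSO (0%) and 100 uM tamoxifen (100% killing); Hill-fit AC50.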
# Peg3 imprint: genomic imprint erasure induction; mouse ES Peg3-LacZ reporter, beta-gal luminescence, 40 h; AID 1948; Potency, µM (titrated, usually from 60.7 µM), usual class: activators; hit rate 0.02% among 110,000
#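 Imprint erasure is scored as LacZ activity from the silenced maternal Peg3 allele in feeder-free female ES cells cultured 40 h with LIF. Luminescence is normalized to in-plate negative controls and fitted to the Hill equation.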
# Hits are given with their value; - = inactive; ? = inconclusive; . = no result shown; ! = not confirmed by another sample; [ ] = another dose, or the depositor's remark. Unless noted, calls come from the whole dose curve; as a rule, active = well fitted curve in the direction sought with a large enough effect; inconclusive = small, poorly fitted or top-dose-only effect, or another doubt; inactive = no such curve, though single readings can be large; an effect the other way counts as inactive or inconclusive.
SMILES,FLuc inh,IkB signaling,p53ts 39C tox,p53ts 32C tox,Peg3 imprint
Cc1nn2cc(-c3ccc(Cl)cc3)nc2s1,3.2µM,-,?,?,-
CCN1c2ccccc2NC2N=C(OC)C(c3ccccc3)C21 (stereo not given),-,?,13µM,?,-
Clc1cccc(-n2ncc3c(NC4CCCCCC4)ncnc32)c1,.,?,-,-,-[10.9 µM]
COc1ccc(-c2nn3c(-c4ccccc4C)nnc3c3ccccc23)cc1,.,-,10µM,-,-[10.9 µM]
CSc1ccc(/C=C/c2nc3ccccc3n2S(=O)(=O)c2ccc(F)c(C)c2)cc1,.,?,4µM,7.9µM,-[10.9 µM]
O=C(COc1ccccc1)Nc1nc2ccccc2[nH]1,20µM,?,?,?,-
CCCCCCCCCCCCCCCC(=O)NC[C@@H](COP(=O)([O-])OCC[N+](C)(C)C)OCC,-,-,-,?,.
O=C(COc1ccc(Cl)cc1Cl)Nc1ccc(Cl)cn1,1.3µM,-,5µM,5µM,-
c1ccc2c(c1)nnn1c3ccccc3nc21,13µM,-,?,?,-
Cc1cnc(NC(=O)COc2ccccc2Cl)s1,1.3µM,-,5µM,4µM,-
Cn1c(=O)c2c(nc(/C=C\c3cccc(Cl)c3)n2C)n(C)c1=O,-,-,-,-,.
O=C1C=C(NCCO)C(=O)c2cnccc21,.,.,4µM,3.2µM,-
COc1cc(Cn2c(=O)sc3ccccc32)ccc1OCCC(C)C,.,?,-,-,-[10.9 µM]
COc1ccc(Nc2cc(C(=O)NCCCN(C)C3CCCCC3)c3ccccc3n2)cc1,.,-,12.6µM,-,-[10.9 µM]
Cc1ccc(-n2ncc3c(N4CCCCC4)ncnc32)cc1,.,?,1.6µM,1.6µM,-[10.9 µM]
OC[C@@H]1O[C@@H](n2cnc3c(NCCc4ccccc4)ncnc32)[C@@H](O)[C@H]1O,-,?,.,.,.
COc1ccccc1CNC(=O)CCC(=O)N1CC2CCCN2c2ccccc21 (stereo not given),.,?,-,-,-[10.9 µM]
CCOc1ccc(-c2cn3nc(CC(C)C)sc3n2)cc1,.,-,?,?,-[10.9 µM]
O=C(COc1ccccc1Cl)Nc1nc2c(s1)CCCC2,.,-,-,-,-[10.9 µM]
CCc1ccc(NC(=O)CSc2cn(CC(=O)N3CCCC3)c3ccccc23)cc1,.,-,-,-,-[10.9 µM]
COC(=O)Nc1nnc(-c2ccccc2Cl)s1,?,-,13µM,10µM,?
CC(C)(CO)Cc1cc(C(C)(C)C)c(O)c(C(C)(C)C)c1,-,?,32µM,20µM,-
Cc1ccc(C(C)C)c(OCC(=O)Nc2cccc(-c3nc4ncccc4o3)c2)c1,.,?,16µM,?,-[10.9 µM]
CC(C)(C)Cc1nc(-c2ccccn2)no1,-,?,-,-,-
CCN(CC)c1ccc2cc(C(=O)Nc3ccccn3)c(=O)oc2c1,1µM,.,.,.,.
SMILES,FLuc inh,IkB signaling,p53ts 39C tox,p53ts 32C tox,Peg3 imprint
Cc1ccccc1NC(=O)c1cnc2ccccn2c1=O,.,.,16µM,10µM,.
O=C(N=c1nc2ccccn2s1)c1ccccc1,0.79µM,-,?,2µM,-
c1ccc(COc2ccc(OCCCn3cncn3)cc2)cc1,20µM,?,?,?,?
CCOc1ccc(CCNC(=O)Cn2ncc3c(=O)oc4ccc(C)cc4c32)cc1,.,?,-,-,-[10.9 µM]
OC(c1ccc2c(c1)OCO2)c1nccc2ccccc12 (stereo not given),-,-,-,-,-
CN=Cc1sc2ccccc2c1O,-,?,-,-,-
Cc1ccc(N2CCN(C(=O)C3CCN(c4ncnc5c4nc4n5CCCCC4)CC3)CC2)c(C)c1,.,.,.,-,.
COc1ccc(F)cc1S(=O)(=O)Nc1cccc(-c2ccc(N3CCC(C)CC3)nn2)c1,.,-,7.9µM,?,-[10.9 µM]
Cc1cc(C)cc(NC(=O)CSc2oc(-c3ccco3)nc2S(=O)(=O)c2ccccc2)c1,.,?,-,-,-[10.9 µM]
Cc1ccc(C[C@H](Cc2nc3ccccc3[nH]2)c2nc3ccccc3[nH]2)cc1,-[11.4 µM],-[11.4 µM],.,.,.
COc1ccc2c(c1)CCC1C2CC[C@]2(C)[C@H](NCCCCCCN3C(=O)C=CC3=O)CC[C@@H]12 (stereo not given in full),-,-,-,-,.
c1ccc(Cc2ccc(OCCn3cncn3)cc2)cc1,-,-,-,-,-
Cc1nc(N)sc1-c1csc(Nc2ccc(Cl)cn2)n1,-,-,-,-,-
CCn1c(=O)n(CC)c2cc(N3CCCCC3)c(NC(=O)Nc3ccccc3Cl)cc21,.,?,-,-,-[10.9 µM]
COc1ccc(-n2ncc3c(N4CCCCC4)ncnc32)cc1,.,.,3.2µM,2.5µM,.
COc1ccccc1NC(=O)CSc1nnc(NC(=O)NC2CCCCC2)s1,.,?,7.94µM,?,-[10.9 µM]
O=C(Nc1ccc(N2CCCCC2)cc1)c1ccccc1,.,.,12.6µM,5.01µM,.
CCCCCn1c(=N)n(CC(O)COc2cccc(C)c2)c2ccccc21 (stereo not given),.,?,10µM,?,-[10.9 µM]
O=c1nc2n(c3c1oc1ccccc13)Cc1ccccc1-2,-,-,-,-,-
CCOC(=O)c1ccc(N2C(=O)c3n[nH]c(-c4cccs4)c3C2c2ccc(C)cc2)cc1 (stereo not given),.,?,-,-,-[10.9 µM]
CCOc1ccc(-c2cc(C(=O)N3CCN(C)CC3)c3ccccc3n2)cc1,2µM,-,4µM,2.5µM,-
Cc1ccc(-c2nnn(CC(=O)N3c4ccccc4CCc4ccccc43)n2)cc1,.,.,-,-,.
O=C(Nc1ccc(F)cc1)c1csc2c1CCCCC2,.,-,?,15.8µM,-[10.9 µM]
CC(=Nc1cccc(O)c1)c1sc2ccccc2c1O,7.9µM,.,.,.,.
CCOc1ccc(S(=O)(=O)N(CC(=O)Nc2ccc3c(c2)OCO3)c2ccccc2)cc1,.,-,-,-,-[10.9 µM]
SMILES,FLuc inh,IkB signaling,p53ts 39C tox,p53ts 32C tox,Peg3 imprint
O=C(CSc1nnc(NC(=O)NC2CCCCC2)s1)Nc1ccccc1F,.,-,10µM,10µM,-[10.9 µM]
CSc1nc2c(sc3ccccc32)c(=O)n1Cc1ccc(C)cc1,.,?,-,-,-[10.9 µM]
Cc1ccc2nc(/C(C#N)=C/c3ccc(-c4ccc(F)cc4F)o3)[nH]c2c1,.,?,5µM,6.3µM,-[10.9 µM]
CCN(c1ccccc1)S(=O)(=O)c1nnc(NC(=O)c2ccco2)s1,.,-,1.3µM,?,-[10.9 µM]
COc1ccccc1Nc1nnc(SCC(=O)N2CCCC2=O)s1,20µM,?,-,-,-
CC(C)CN(CC(C)C)c1nc(-c2ccc(Cl)cc2)nc2ccccc12,.,?,-,-,-[10.9 µM]
CCCCN(C)CCCNC(=O)C1CCN(c2nc3ccc(CC)cc3s2)CC1,.,?,?,13µM,-[10.9 µM]
c1ccc2c(c1)Cc1cc(CN3CCOCC3)ccc1-2,13µM,-,-,?,-
O=c1c(-c2ccccc2)coc2cc(O)cc(O)c12,.,.,?,?,-
